Bioassay records as filed in PubChem.
The list is not random: actives were taken first. Their share in the collection is about 1.3%.
NTR1 agonist: NTR1 (human) agonism; NTR1-U2OS beta-arrestin-GFP spot imaging, agonist mode; P30989; hit rate 0.17% among 330,000; activation, % at 20 µM;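 active = activation at or above 40% of the spot to cytoplasm intensity ratio, with at least 20 cells analyzed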
Beta2AR agonist: human beta-2 adrenergic receptor agonism by FAP; P07550; Am2.2-beta2AR cells, FAP receptor internalization, flow cytometry; response, % (concentration not given with the values); hit rate 0.43% among 340,000;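 active = response above a set limit, near 3 SD of response in nonfluorescent compounds, cut at about 42% in these data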
GRK2 aptamer HTS: inhibitors of human GRK2 displacing RNA aptamer; P25098; bead flow cytometry, FAM-aptamer displacement from GRK2; inhibition of aptamer binding, % at 10 µM; hit rate 0.59% among 330,000; AID 488847;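 active = inhibition of aptamer binding above 40%, roughly 3 SD of noise, on plates passing a quality check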;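 note: median bead fluorescence of bound FAM aptamer so fluorescent compounds give negative values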
Target sequence (P25098 whole entry, looked up): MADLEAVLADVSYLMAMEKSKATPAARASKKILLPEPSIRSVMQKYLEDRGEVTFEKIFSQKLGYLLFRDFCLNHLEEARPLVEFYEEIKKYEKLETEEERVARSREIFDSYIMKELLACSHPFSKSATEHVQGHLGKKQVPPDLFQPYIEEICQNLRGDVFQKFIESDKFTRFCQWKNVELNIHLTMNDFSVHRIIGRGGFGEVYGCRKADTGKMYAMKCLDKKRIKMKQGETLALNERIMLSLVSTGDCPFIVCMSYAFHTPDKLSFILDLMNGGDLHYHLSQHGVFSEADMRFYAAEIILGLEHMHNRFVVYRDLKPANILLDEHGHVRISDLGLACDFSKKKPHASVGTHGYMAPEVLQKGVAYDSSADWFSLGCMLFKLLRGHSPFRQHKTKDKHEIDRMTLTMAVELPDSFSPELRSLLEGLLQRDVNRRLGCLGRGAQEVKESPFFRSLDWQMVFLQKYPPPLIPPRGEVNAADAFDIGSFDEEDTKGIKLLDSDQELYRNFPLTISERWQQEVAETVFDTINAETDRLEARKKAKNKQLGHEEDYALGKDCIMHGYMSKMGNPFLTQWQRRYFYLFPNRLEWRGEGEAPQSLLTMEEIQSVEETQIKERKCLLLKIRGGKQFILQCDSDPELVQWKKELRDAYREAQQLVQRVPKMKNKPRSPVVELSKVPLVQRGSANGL
VLA-4 inh: inhibition in a human VLA-4 binding assay. AID 2557. VLA-4 expressing cells, ligand binding flow cytometry. hit rate 0.2% among 330,000. inhibition, % (about 7 µM as worked out from the volumes in the protocol). P13612; in the data active = inhibition above about 50%
Bfl-1 A1 inh: inhibitors of the anti-apoptotic protein A1, read as caspase activation; MEF A1-2A-BIM cells, Caspase-Glo 3/7 luminescence, 3 h; percent of clofoctol response, vehicle zero; caspase activation, % (test concentration not listed); hit rate 0.066% among 330,000;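 active = over half of replicate activation scores above 10%, or exactly half above 10 with the replicate mean above 10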
GRK2 inh confirm: human GRK2 inhibition confirmation, cherry pick 1; shares compounds with GRK2 aptamer HTS; bead-bound GRK2, FAM-aptamer displacement, flow cytometry; aptamer displacement, % at 10 µM; hit rate 4% among 2,000; AID 504451;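 active = aptamer displacement above 40%, near three times the noise of non-fluorescent compounds, on plates passing quality checks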;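 note: negative values mostly reflect intrinsic compound fluorescence rather than true enhancement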
Aptamer quench SP: aptamer fluorescence quenching in GRK2 counter-screen; shares compounds with GRK2 aptamer HTS; Carboxyfluorescein RNA aptamer on beads, flow cytometry quenching; stronger effect = lower value; fluorescence response (% of DMSO), % at 10 µM; 2,000 tested, under 10 active; AID 504580;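 active = compounds that quench the bead-bound fluorescent RNA probe, cutting fluorescence to under half of the solvent control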;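 note: counterscreen run without GRK2 so only probe quenching by compound is measured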
GRK2 confirm 2: human GRK2 inhibition confirmation, cherry pick 2; shares compounds with GRK2 aptamer HTS; bead-bound GRK2, FAM-aptamer displacement, flow cytometry; inhibition of aptamer binding, % at 10 µM; 360 tested, under 10 active; AID 504782;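 active = inhibition of aptamer binding above 40%, about triple the noise seen with nonglowing compounds, on plates passing quality control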;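 note: negative values mostly come from compounds that fluoresce themselves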
FAM quench SP: counter-screen for GRK2 binding hits: quenchers of fluorescent RNA aptamer. 360 tested, under 10 active. AID 588494. fluorescence response vs DMSO, % at 10 µM. carboxyfluorescein RNA aptamer beads, flow cytometry quenching; stronger effect = lower value. shares compounds with GRK2 aptamer HTS;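 active = response vs DMSO under 50%, meaning signal dropped by over half, treated as fluorescence quencher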;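 note: labelled aptamer on streptavidin beads without GRK2 as a quench counter-screen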
Each line names hits and unclear results; the compound was inactive in the other large screens (follow-up assays come after a bar, where shown).

CCCCn1nc(C(=O)Nc2cc(C(F)(F)F)ccc2N2CCOCC2)ccc1=O	none
N#Cc1c(SCC(=O)Nc2ccc(C(F)(F)F)cc2)sc2c(O)cc(=O)[nH]c12	none
O=C(COC(=O)/C=C/c1ccco1)Nc1ccccc1	none
COc1cccc(C(NC(C)=O)c2ccc3cccnc3c2O)c1 (stereo unspecified)	GRK2 aptamer HTS 80 | GRK2 inh confirm inactive | Aptamer quench SP inactive
Cc1ccc2c(c1)N(CC(=O)NCCCN1CC(C)CC(C)C1)C(=O)c1cccnc1O2 (stereo unspecified)	none
O=C1C=C(O)c2cccc3cccc1c23	GRK2 aptamer HTS 100 | GRK2 inh confirm inactive | Aptamer quench SP inactive
Cc1nc(Oc2cccc(Cl)c2)c2oc3ccccc3c2n1	GRK2 aptamer HTS 41 | GRK2 inh confirm inactive | Aptamer quench SP inactive
Cc1ccc(F)cc1NC(=O)CSc1nnc(CNC(=O)c2ccco2)n1C	GRK2 aptamer HTS 70 | GRK2 inh confirm inactive | Aptamer quench SP inactive
COc1ccccc1CNC(=O)C1CCCN(S(=O)(=O)c2ccc3c(c2)C(C)(C)C(=O)N3C)C1 (stereo unspecified)	none | GRK2 inh confirm inactive | Aptamer quench SP inactive
COc1ccc(C(=O)/C=C/C(=O)N(Cc2ccccc2OC)C(C(=O)NC2CCCCC2)c2ccncc2)c(O)c1 (stereo unspecified)	none
NC(=O)CC(NC(=O)Cc1ccc(Cl)cc1)c1ccc(N2CCN(c3ccccn3)CC2)c([N+](=O)[O-])c1 (stereo unspecified)	none
Cc1cc(C)c(OCC(=O)N2CCN(c3ncc(C(F)(F)F)cc3Cl)CC2)c(C)c1	GRK2 aptamer HTS 80 | GRK2 confirm 2 inactive | FAM quench SP inactive
Cc1ccc[n+](CC(=O)c2ccc(Br)cc2)c1	GRK2 aptamer HTS 75 | GRK2 inh confirm inactive | Aptamer quench SP inactive
O=C1CN(C(=O)COC(=O)CCS(=O)(=O)c2ccccc2Cl)c2ccccc2N1	none
Cc1ccccc1/C=N/Nc1nc2ccccc2[nH]1	none
CC1Sc2ccc(S(=O)(=O)CCC(=O)Nc3cc(F)ccc3F)cc2NC1=O (stereo unspecified)	none | GRK2 confirm 2 inactive | FAM quench SP inactive
CCn1c(CNc2ccc(C(=O)O)cc2)nc2ccccc21	none
Cn1c(=O)n(CCc2ccccc2)c(=O)c2c1ncn2Cc1ccccc1	GRK2 aptamer HTS 74 | GRK2 inh confirm inactive | Aptamer quench SP inactive
Cc1ccc(NC(=O)c2ccc(C)c(NC3=NC4CS(=O)(=O)CC4S3)c2)cc1C (stereo unspecified)	none (no result: Bfl-1 A1 inh)
Cc1ccc(NC(=O)OCc2cc(-c3ccccc3)on2)cc1	none
Cc1ccc(CNC(=O)C2CCCN(S(=O)(=O)c3ccc(-n4cnnn4)cc3)C2)cc1 (stereo unspecified)	none | GRK2 inh confirm inactive | Aptamer quench SP inactive
C=CCn1c(CNC(=O)c2ccco2)nnc1SCC(=O)c1ccccc1	GRK2 aptamer HTS 80 | GRK2 inh confirm inactive | Aptamer quench SP inactive
c1ccc(C(c2ccccc2)c2ccn[nH]2)cc1	none
CCOc1ccc(OCCC(=O)N2CCc3cc(OC)c(OC)cc3C2)cc1	GRK2 aptamer HTS 94 | GRK2 inh confirm inactive | Aptamer quench SP inactive
COC(=O)c1ccc(CNC(=O)c2ccc(OC)c(S(=O)(=O)NC3CCCC3)c2)cc1	none
OC(c1cccc(OCc2ccccc2)c1)c1nnc(-c2ccccc2)o1 (stereo unspecified)	none | GRK2 inh confirm inactive | Aptamer quench SP inactive
C=CCn1c(SCC(=O)Nc2c(C)n(C)n(-c3ccccc3)c2=O)nc2scc(-c3ccccc3)c2c1=O	none
COc1ccc(C2=NO[C@@H]3C(=O)N(c4c(C)cccc4C)C(=O)[C@H]23)cc1OC	none | GRK2 confirm 2 inactive | FAM quench SP inactive
COc1ccc(/C=C/C(=O)N2CCN(c3ccccn3)CC2)cc1OC	GRK2 aptamer HTS 53 | GRK2 inh confirm inactive | Aptamer quench SP inactive
Cc1oc(C(=O)O)cc1COc1ccc2c3c(c(=O)oc2c1C)CCC3	GRK2 aptamer HTS 73.0 | GRK2 inh confirm inactive | Aptamer quench SP inactive
CC1CNC(=S)N(c2ccccc2)C1=O (stereo unspecified)	none (no result: NTR1 agonist, GRK2 aptamer HTS, VLA-4 inh, Bfl-1 A1 inh)
CN(C)c1ccc(-n2cccc2)cc1	none | GRK2 confirm 2 inactive | FAM quench SP inactive
Cc1cc(C)c(C)c(S(=O)(=O)N2C(=S)NC(=O)C2CC(C)C)c1C (stereo unspecified)	GRK2 aptamer HTS 96.0 | GRK2 inh confirm inactive | Aptamer quench SP inactive
CC(=O)c1ccc(NC(=O)CSc2nnc(NC(=O)c3ccco3)s2)cc1	GRK2 aptamer HTS 46 | GRK2 confirm 2 inactive | FAM quench SP inactive
Cn1c(N2CCN(C(=O)Nc3ccc(C(F)(F)F)cc3)CC2)nc2ccccc21	none | GRK2 inh confirm inactive | Aptamer quench SP inactive
Cc1cccnc1NC(=O)CCNC(=O)c1ccccc1Cl	GRK2 aptamer HTS 44 | GRK2 confirm 2 inactive | FAM quench SP inactive
Cc1oc(-c2ccccc2F)nc1CN1CCC(C(=O)NC2CCCc3ccccc32)CC1 (stereo unspecified)	none | GRK2 inh confirm inactive | Aptamer quench SP inactive
COCCNC(=O)c1ccccc1N(Cc1ccccc1)S(=O)(=O)c1ccc(C)cc1	none | GRK2 inh confirm inactive | Aptamer quench SP inactive
Cc1ccc(-c2cccc(C3CC=CC4C3C(=O)N(Cc3ccccc3)C4c3cc(C)ccc3F)c2)cc1 (stereo unspecified)	none | GRK2 inh confirm inactive | Aptamer quench SP inactive
CCOc1ccccc1C(=O)N[C@H](C(=O)Nc1nc2c(s1)CCCC2)C(C)C	GRK2 aptamer HTS 43.0 | GRK2 inh confirm inactive | Aptamer quench SP inactive
CN(C)c1ncc(CN2CCC(C(=O)Nc3ccc(-n4cccn4)cc3)CC2)s1	none
O=C(COC(=O)c1cc(Cl)nc(Cl)c1)Nc1ccc(Cl)c(S(=O)(=O)N2CCOCC2)c1	none
CCN1C[C@@H]2[C@@H]3C(=O)N(Cc4ccccc4)C(=O)[C@@H]3[C@](C)(C1=O)N2C(=O)c1ccccc1	none (no result: NTR1 agonist, GRK2 aptamer HTS, VLA-4 inh, Bfl-1 A1 inh)
Cc1cccc(C)c1NC(=O)COC(=O)CNC(=O)C1CCCCC1	GRK2 aptamer HTS 95.0 (no result: Bfl-1 A1 inh) | GRK2 inh confirm inactive | Aptamer quench SP inactive
O=C(NCC(c1ccc(F)cc1)N1CCOCC1)c1cccnc1Sc1ccccc1 (stereo unspecified)	none
CC(NC(=O)COC(=O)c1ccc2c(=O)n3c(nc2c1)CCCCC3)c1ccccc1 (stereo unspecified)	none
OC(c1ccc(OCc2ccccc2)cc1)c1nnc(-c2ccccc2)o1 (stereo unspecified)	none | GRK2 inh confirm inactive | Aptamer quench SP inactive
Cc1cc(NC(=O)CCS(=O)(=O)c2ccc3c(c2)NC(=O)C(C)S3)ccc1Br (stereo unspecified)	none | GRK2 confirm 2 inactive | FAM quench SP inactive
